Screening data: PubChem BioAssay, several laboratories
bovine MsrA act – activates bovine MsrA enzyme | activation, % at 10.6 µM | purified bovine MsrA, absorbance read-out | 360,000 compounds, 0.3% hits; in the data active = activation above about 7.5%;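 also: 0% = vehicle and 100% = reference activator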
MsrA inh – inhibitors of bovine MsrA; purified bovine MsrA, absorbance read-out; inhibition, % at 15.5 µM; 360,000 compounds, 0.75% hits; in the data active = inhibition above about 4.5%;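 also: 0% = vehicle wells with enzyme and 100% = reference inhibitor wells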
HTR2A ag – agonists of mouse serotonin 5-HT2A receptor (HTR2A) | P35363 | CHO-K1 mHTR2A beta-arrestin complementation, luminescence; percent of 30 µM serotonin response | activation, % at 7.6 µM | 360,000 compounds, 0.66% hits;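 active = activation above a run cutoff, the mean activation of all tested compounds plus 3 SD, cut at about 14% in these data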;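 also: 0% = plate median of compound wells and 100% = 30 µM serotonin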
Target sequence (P35363 whole entry, looked up): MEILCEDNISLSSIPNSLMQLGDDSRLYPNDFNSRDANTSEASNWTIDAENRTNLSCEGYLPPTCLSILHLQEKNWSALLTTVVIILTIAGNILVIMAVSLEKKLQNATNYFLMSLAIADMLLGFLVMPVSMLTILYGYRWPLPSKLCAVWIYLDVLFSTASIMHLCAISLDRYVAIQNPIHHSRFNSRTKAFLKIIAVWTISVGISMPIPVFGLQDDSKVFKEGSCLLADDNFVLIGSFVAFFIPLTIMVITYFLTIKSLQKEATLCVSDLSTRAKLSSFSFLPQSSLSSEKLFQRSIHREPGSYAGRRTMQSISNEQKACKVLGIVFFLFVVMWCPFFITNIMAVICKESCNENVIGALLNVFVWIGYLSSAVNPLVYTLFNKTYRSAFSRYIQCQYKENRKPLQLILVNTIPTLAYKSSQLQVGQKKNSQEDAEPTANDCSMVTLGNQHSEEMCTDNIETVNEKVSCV
GC-B act – GC-B (human) receptor activation. P20594. HEK293-GC-B cells, CNP EC30, cGMP TR-FRET; 0% at EC30 CNP, 100% saturating CNP. activation, % at 10 µM. 370,000 compounds, 0.11% hits. AID 1920062;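 active = activation at 10 µM reaching about 35% in either raw or pattern-adjusted values, limit read from the data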
GC-A act – GC-A (human) enzyme activation | HEK293 GC-A cells, cGMP TR-FRET, EC30 ANP; 0% at EC30 ANP, 100% saturating ANP | P16066 | activation, % at 10 µM | 370,000 compounds, 0.14% hits | AID 1671463; in the data active = activation above about 40%
MOR ag counter – counter-screen for mouse HTR2A agonists: human mu opioid receptor agonists; U2OS OPRM1 beta-arrestin PathHunter, luminescence; DMSO 0%, DAMGO 9.3 µM 100%; 2,300 compounds, 5.3% hits; AID 624380; shares compounds with HTR2A ag; activation, % at 9.3 µM;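 active = mean activation above the mean of DMSO-only wells plus 3 SD, cut at about 0.5% in these data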
m5-HT2A ag conf – mouse HTR2A agonism confirmed. shares compounds with HTR2A ag. CHO-K1 PathHunter beta-arrestin recruitment, luminescence; DMSO 0%, 30 µM serotonin 100%. AID 624381. 2,300 compounds, 19% hits. activation, % at 7.6 µM;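 active = mean activation across triplicates above the hit threshold derived in the original primary screen, cut at about 15% in these data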
* hit, by the source's call; x = no result given. Hits are enriched below; roughly 1.8% of the tested compounds scored in any of these assays.

SMILES	bovine MsrA act	MsrA inh	HTR2A ag	GC-B act	GC-A act	MOR ag counter	m5-HT2A ag conf
CC(C)OC(=O)NC(Nc1ccccc1C(=O)O)(C(F)(F)F)C(F)(F)F	-0.8	-0.1	21.9*	2.5	-1.3	0.0	1.1
COC(=O)[C@]12C[C@H](CC(=O)NCc3ccc(OC)c(OC)c3)C(=O)N(Cc3ccco3)C1=C[C@H](COCc1ccccc1)O[C@@H]2C	x	x	x	5.1	2.8	x	x
COCCNc1nc(-c2cc(-c3ccc(Cl)cc3)on2)cc(C(C)C)n1	-0.7	-0.3	16.1*	-4.4	0.7	-0.7	-2.7
COc1cc(OC)c(NC(=O)C2CCCO2)cc1Cl (stereo not given)	-1.5	-0.7	16.2*	-3.1	2.0	-0.6	-2.3
CCOC(=O)c1ccc(NC(=O)CCS(=O)(=O)Cc2ccccc2)cc1	-9.2	-0.9	15.3*	0.2	0.2	-0.4	13.2
O=Cc1ccc(OC(=O)c2cccnc2)cc1	-3.0	1.8	15.4*	7.5	12.9	-0.5	-5.5
CN(Cc1ccco1)S(=O)(=O)c1nnc(NC(=O)c2ccccc2Cl)s1	-4.2	2.0	18.3*	4.3	0.8	-0.7	-3.8
CCCCn1cnc2c(=O)[nH]ccc21	x	x	x	-4.0	4.8	x	x
CC(C)c1cc(-c2cc(-c3ccc(Cl)cc3)on2)nc(NCC2CC2)n1	-0.3	0.2	-3.1	-1.8	1.7	x	x
CC(=O)N1CCCN(S(=O)(=O)c2ccc3c(c2)n(C)c(=O)c(=O)n3C)CC1	x	x	x	2.5	0.6	x	x
Cc1cc(O)c2c(CN3CCN(Cc4ccccc4)CC3)cc(=O)oc2c1	-1.9	-0.1	19.5*	-0.8	-4.4	-0.4	17.8*
O=C(N/N=C/c1cc(Br)ccc1O)c1ccncc1	-3.2	-0.3	-17.0	-6.1	-3.3	x	x
COC(=O)C1=C(C)N(C)C(=NCc2ccc(C(F)(F)F)cc2)NC1c1ccc(F)cc1 (stereo not given)	x	-1.0	x	-0.7	-5.2	x	x
O=C(N[C@H](C(=O)N1CCC[C@H]1C(=O)NC1CCCC1)c1ccccc1)C1CCCC1	x	0.7	x	1.9	-0.9	x	x
COc1cccc(CNC(=O)CN2C(=O)COc3ccc(S(=O)(=O)N4CCOCC4)cc32)c1	-0.2	1.1	-0.2	-4.5	-0.8	x	x
N#C/C=C(/N)N1CCN(c2ccc(Cl)c(Cl)c2)CC1	-2.9	1.2	35.4*	-10.7	4.0	-0.6	18.8*
CN(CCOc1cccc2ccccc12)Cc1ccccc1	-3.2	1.2	15.0*	-4.0	-2.3	-0.4	18.8*
CC(=O)/C=C\c1ccc(OC(=O)c2cccnc2)cc1	-2.9	1.2	1.1	-0.5	-3.1	x	x
COc1ccc(-n2c(SCC(=O)Nc3cc(C(=O)O)ccc3C)nc3ccccc3c2=O)cc1Cl	-2.5	0.2	17.5*	4.4	0.4	-0.6	-1.8
COc1ccccc1CNC(=O)COC(=O)Cc1ccc(Br)cc1	-3.5	-0.9	16.0*	0.7	0.9	-0.6	-2.4
COc1ccc(-c2cc(C(=O)N/N=C/C(C)=C\c3ccco3)[nH]n2)cc1	x	x	x	-10.5	-4.9	x	x
COc1cc(C2=NOC(C(=O)NCc3ccccn3)C2)cc(OC)c1OC (stereo not given)	-2.6	1.9	3.0	5.1	-1.3	x	x
Oc1c(C(c2ccccn2)N2CCCCC2)cc(Cl)c2cccnc12 (stereo not given)	-0.4	-0.6	21.9*	3.8	-1.9	-0.8	-17.6
O=C(CN1C(=O)NC(c2ccccc2)(c2ccccc2)C1=O)NCc1ccco1	-4.0	-0.1	15.2*	-2.8	0.0	0.0	4.0
COc1ccc(-c2cc(=O)oc3cc(OC(=O)C4CCCCC4)ccc23)cc1	-4.0	2.8	3.5	1.6	5.9	x	x
SMILES	bovine MsrA act	MsrA inh	HTR2A ag	GC-B act	GC-A act	MOR ag counter	m5-HT2A ag conf
CCC1CCCCN1Cc1nc2c(c(=O)n(C)c(=O)n2C)n1CCC(C)C (stereo not given)	1.5	-0.1	20.5*	-4.0	-3.9	0.0	2.9
CCCCCCN1C(=O)CC(NC(=O)OCC2c3ccccc3-c3ccccc32)C/C=C\C1C(C)C (stereo not given)	-1.3	0.5	16.0*	-3.2	0.3	-0.7	-5.5
CC(C)CN(Cc1cc(=O)oc2cc(-c3ccccc3)c(O)cc12)CC(C)C	-4.1	1.6	16.1*	-4.4	1.2	2.3*	22.3*
COC(=O)C1=C(C)NC(=O)CC1c1cccc(Cl)c1Cl (stereo not given)	-2.0	0.3	23.9*	0.5	-5.6	-0.8	-1.8
COc1ccccc1CNC(=O)C1CCC1	-4.6	-0.2	15.3*	5.5	-1.4	-0.7	-2.9
CCOC(=O)N1CCC(N2C(=O)c3ccccc3C2Nc2cccnc2)CC1 (stereo not given)	-1.3	0.3	19.2*	-2.4	-1.6	-0.5	-1.4
NC(=O)N=Nc1c(O)[nH]c2ccc([N+](=O)[O-])cc12	-5.0	3.0	-2.3	-2.6	-4.1	x	x
CCC(CC)C(=O)Nc1cccc(-c2ccc3nncn3n2)c1	4.5	1.1	1.5	-2.9	0.4	x	x
COc1cccc(C(=O)Nc2nnc(C(C)C)s2)c1	-8.6	-0.2	21.6*	3.2	1.6	-0.5	-3.4
C#CCNC(=O)C[C@H]1C(=O)N(CC=C)C2=CCCC[C@@]21C(=O)OCC	x	x	x	3.2	-2.8	x	x
COc1ccc(S(=O)(=O)N2CCN(C(=O)COc3ccccc3)CC2)cc1	-5.7	0.2	-0.5	2.2	-6.2	x	x
COc1cccc(S(=O)(=O)N(C)C[C@H]2OCc3cn(nn3)CCCC(=O)N([C@@H](C)CO)C[C@@H]2C)c1	-9.5	1.6	12.6	0.7	-0.4	x	x
COc1ccc(-n2c(SCC(=O)Nc3cc(C)on3)nc3c(c2=O)SCC3)cc1OC	-0.7	0.9	23.1*	-3.1	3.8	-0.6	-4.3
O=C(Nc1cccc(C(F)(F)F)c1)OC1CCC12CCC(c1ccccc1)CC2 (stereo not given)	x	x	x	1.9	4.4	x	x
CCCCNS(=O)(=O)c1ccc(NS(=O)(=O)c2c(C)cc(C)cc2C)cc1	-6.5	1.0	17.6*	1.1	1.4	0.0	13.1
C#CCN(C[C@H]1[C@H](OC(=O)NCCCCCC)[C@H](OC(=O)NCCCCCC)C[C@H]2C(=O)N(c3ccccc3)C(=O)[C@@H]12)S(=O)(=O)c1ccc(C)cc1	-5.3	1.6	14.9*	4.5	1.5	-0.3	-6.4
CN(CCOc1ccccc1)Cc1ccccc1	-3.3	x	20.1*	x	x	-0.1	37.1*
COCc1cc(C)nc(OCC(=O)N/N=C/c2ccccc2O)c1C#N	-1.7	3.1	-2.1	-3.1	2.4	x	x
